# Compound activity deposited in PubChem by National Center for Advancing Translational Sciences (NCATS).
# Shown is part of a subset that was picked to be rich in hits.
# Pf Dd2 inh: inhibitors of Plasmodium falciparum Dd2 growth; P. falciparum Dd2 growth, SYBR Green, 72 h; Potency, µM (top dose mostly 28.9 µM), without a hit: at the top dose activity, negative = inhibition, most hits filed as inhibitors; 4.3% of 120,000 active; AID 1347417; active = well fitted inhibition curve with a large enough effect;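 note: plate controls were DMSO vehicle for no effect and reference drug for full effect; nearly all actives have a fitted effect of over 65% in size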
#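 Readout: SYBR Green fluorescence, 485 nm excitation, 535 nm emission, after ~16 h lysis at 37C. Before that, Dd2-infected red cells (2.5% hematocrit) grew 72 h with compound, 29 uM top final concentration.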
# Active calls of the source: *; i = inactive; [ ] = another dose, or the depositor's remark. Potency is the fitted concentration of half-maximal effect.
SMILES,Pf Dd2 inh
O=c1c2c(nc3cc[nH]n13)CN(S(=O)(=O)c1ccc(F)c(Cl)c1)CC2,i
COc1ccc(CNC(=O)CSc2nc(-c3ccc(OC)cc3)cc(C(F)(F)F)n2)cc1,5%
O=C1[C@@H]2C[C@@H](CN2Cc2ccc3c(c2)OCO3)Oc2ccccc2N1CC1CC1,13µM*
CC(C)(C)CN1CCOC[C@H]1c1ncc(-c2ccccc2)[nH]1,i
COCCn1c(C)cc(O)c(C(c2ccc(F)cc2)N2CCN(c3ccccc3)CC2)c1=O (centres undefined),i
Cc1cccc(C)c1OCCCCn1c(C2CC(=O)N(c3ccc(F)cc3)C2)nc2ccccc21 (centres undefined),i
N#Cc1ccc(C(=O)N2CCC3(CC2)NC(=O)N(Cc2ccccc2Cl)C3=O)cc1,2.5µM*
CNC(=O)c1cccc(-c2cnc(Nc3ccc(F)c(Cl)c3)c3c2CCO3)c1,11µM*
CCOC(=O)c1cccc(NC(=O)N2CC[C@@H](CC(=O)NCc3cccc4ccccc34)[C@@H](CC)C2)c1,-13%
CC(=O)Nc1cc(-c2cc(C(=O)NCc3cc(C)on3)c3c(c2)N(C)CCO3)ccn1,7.9µM*
Cc1nn2c(c1-c1ccccc1OCc1ccccc1)N(C(=O)CCc1cccnc1)CCC2,i
COc1ccccc1-c1cc(NCc2cnccn2)c2onc(C)c2n1,-19%[44.1 µM]
CN(C)c1ccc2ncc(Nc3cc(F)cc(N4CCOCC4)c3)n2n1,10µM*
Cc1ccsc1CN(Cc1ccco1)C(=O)c1ccc(Cl)cc1,13%
CCCCNC(=O)c1nnn2c1COC(c1ccc(F)cc1)C2 (centres undefined),-2%
CC(C)(C)c1ccc(C(=O)N2CCN(CCc3ccccn3)CC2)cc1,17%
COc1ccc(CCNC(=O)c2ccc3c(c2)N=C(C)c2cc(C)ccc2S3)cc1OC,11µM*
COc1cccc(CNC(=O)[C@@H]2C[C@@H](O)CN2C2CCN(C(=O)COc3ccccc3)CC2)c1,i
CC1(C)CNC(=O)c2nc(CCN3CCCc4ccccc43)[nH]c2C1,-6%
OC1CC(c2cc(NCCCn3ccc4ccccc43)ncn2)C1 (centres undefined),-18%
CCn1ncc(N2CCC(NC(=O)c3ccc(C)c(C)c3)CC2)cc1=O,-10%
CCOC(=O)c1sc2ccccc2c1S(=O)(=O)Nc1cc(OC)ccc1OC,53%
O=C(NC1CCCCC1)C1CCc2sc(C(=O)N3CCCC3)cc2C1 (centres undefined),i
C=CCNC(=O)CCc1c(C)nn(-c2ccc(F)cc2)c1Oc1cccc(F)c1,i
O=C(NCc1ccc(F)cc1)c1nc(-c2cccc(C(F)(F)F)c2)c2cnccn12,2.5µM*
SMILES,Pf Dd2 inh
O=C(Nc1nc2n(n1)C(c1ccc(F)cc1)C=C(c1ccccc1)N2)c1ccc(Cl)cc1 (centres undefined),10µM*
CC(C)c1ccc(CNC(=O)c2noc(-c3ccc4c(c3)OCO4)n2)cc1,i
O=C(N[C@H]1[C@@H]2CCO[C@@H]2[C@@H]1C1CCCC1)c1ccccc1OC(F)F,-14%
O=C(Cn1nc2c(cc1=O)CCCC2)NCCn1cnc2ccccc21,12%
CC(=O)N1C[C@@H](C(=O)N2CCC(Cc3ccccc3)CC2)[C@H](c2nc(C)no2)C1,i
O=C(NC1C[C@H]2CC[C@@H](C1)N2C(=O)C1CCC1)c1ccncc1 (some centres undefined),3%
O=C(Cc1c(F)cccc1Cl)N1CCN(c2cc(-c3ccccc3)[nH]n2)CC1,-2%
COc1ccc(S(=O)(=O)N(CC(=O)NCCSc2ccc(C)cc2)c2ccc(C)cc2)cc1,-3%
COCc1nc(C2CCN(C(=O)C3CCCC3)C2)no1 (centres undefined),12%
Cc1ccc(C(=O)N2C[C@@H](CO)[C@H](c3ccncc3)C2)cc1F,8%
COc1ccc(CC(=O)N[C@@H]2CN(c3ccccn3)C[C@H]2CN(C)C)cc1OC,-24%
CCOc1cccc(CNCCCSc2nnnn2C)c1,-4%
COCCCNC(=O)c1c(C)noc1-c1cc(OC)c(OC)c(OC)c1,22%
COc1ccc(-c2nc(-c3ccccc3)c(-c3ccc(F)cc3)[nH]2)c(OC)c1C,11µM*
Cc1ccc(S(=O)(=O)N2CCCC(CCC(=O)NC3CCS(=O)(=O)C3)C2)cc1 (centres undefined),4%
O=C(Cc1ccncc1)N1CC(F)(F)C[C@H]1c1nc(C2CC2)no1,-16%
CC(C)(C)CN1CCC2(CC1)CN[S+](=O)([O-])c1cccnc1O2,8.9µM*
CC1(C)CC(CC(=O)N2CCN(Cc3ccccc3)CC(O)C2)CC(C)(C)N1 (centres undefined),-19%
CCCNC(=O)N1CC(Oc2cccc(-c3nc(-c4ccccc4)no3)c2)C1,2µM*
